# S2 tox: viability counter-screen for ATXN expression inhibitors. 400,000 tested, 0.49% active. AID 651635. S2 cells (HEK-293 line with an ATXN2-luciferase reporter) viability, CellTiter-Fluor protease fluorescence, 24 h. Potency, µM (series often up to 56.7 µM), most hits filed as cytotoxic; further: nearly all actives have a fitted effect of over 40% in size
# TGFb inhibitor: blocks TGF-b signaling. HepG2 CAGA-GFP TGF-b/SMAD3 reporter, GFP fluorescence, 18 h; TGF-beta stimulated, 500 pg/mL final. AID 588855. Potency, µM (highest dose often 46.1 µM), usual class: inhibitors. 410,000 tested, 1.2% active; further: nearly all actives have a fitted effect of over 65% in size
#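 HEPG2 CAGA-GFP reporter cells (1000/well, DMEM with 1% FBS) received compounds, then recombinant TGF-beta at 500 pg/mL final for 18 hours at 37 degrees C. Per-cell GFP summed per well was normalised to unstimulated and stimulated DMSO controls before curve fitting.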
# KB-3-1 tox: kills parental KB-3-1 adenocarcinoma cells | KB-3-1 viability, CellTiter-Glo ATP luminescence, 72 h | Potency, µM (highest dose often 46.1 µM), hits mostly cytotoxic | 400,000 tested, 1.4% active; further: nearly all actives have a fitted effect of over 60% in size
#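 Parental KB-3-1 adenocarcinoma cells in phenol-red-free DMEM with 10% FBS were pin-treated with compounds at several concentrations, incubated 72 h at 37 °C, and viability read by CellTiter-Glo luminescence; concentration-effect curves were fitted after normalization.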
# KB-V1 MDR tox: KB-V1 MDR subline cytotoxicity | 400,000 tested, 3.4% active | KB-V1 MDR cells viability, CellTiter-Glo, 72 h | AID 1347076 | Potency, µM (highest dose often 46.1 µM), actives largely listed as cytotoxic; further: nearly all actives have a fitted effect of over 60% in size
#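 Potencies derive from concentration-effect curves fitted to normalized luminescence (CellTiter-Glo) of KB-V1 cells treated for 72 h at 37 degrees C in phenol-red-free DMEM containing 10% FBS.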
# ATXN2 expr inh: ATXN2 expression inhibition. HEK-293 ATXN2-luciferase reporter, luminescence, 24 h. Potency, µM (doses to about 57 µM), most hits filed as inhibitors. 360,000 tested, 0.72% active. AID 1745845; further: nearly all actives have a fitted effect of over 55% in size
#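 qHTS (up to 57 uM final) was run with 24 h compound exposure of reporter cells at 37 °C. Each well was multiplexed: SteadyGlo luminescence measured ATXN2-luciferase expression after a fluorogenic Gly-Phe-AFC viability readout (25 uM final).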
# HepG2 viability: kills HepG2 cells in TGF-b inhibitor counter-screen | HepG2 CAGA-GFP viability, ATP luminescence, 18 h | Potency, µM (titrated, usually from 46.1 µM), hits mostly cytotoxic | 410,000 tested, 0.76% active | AID 588856
#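 HepG2 CAGA-GFP cells (1000/well, DMEM with 1% FBS) received compound, then TGF-beta at 500 pg/mL final, and were incubated 18 hours at 37 degrees C. Viability was read by CellTiter-Glo luminescence. Media-only wells were set as complete cell-killing and DMSO as no toxicity.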
# Numbers stand for hits; n = inactive; u = inconclusive; x = no result given. In the library only some 5.9% were active in any assay of this set; here they are far more common. The call rests on the fitted dose curve; in most records, active means well fitted curve in the direction sought with a large enough effect; inconclusive means small, poorly fitted or top-dose-only effect, or another doubt; inactive means no such curve, though single readings can be large; an effect the other way counts as inactive or inconclusive.
SMILES,S2 tox,TGFb inhibitor,KB-3-1 tox,KB-V1 MDR tox,ATXN2 expr inh,HepG2 viability
COc1ccc(Nc2ncnc3c2cnn3-c2ccc(C)cc2C)cc1,n,n,n,n,n,n
CN(Cc1ccccc1)c1nccn2ccnc12,n,n,n,n,n,n
Cc1cccc(NC(=O)CN2C(=O)c3cccnc3Oc3ccc(Cl)cc32)c1C,x,n,n,n,x,n
COc1cc(Nc2nc(SCc3cccc(Cl)c3)nc3ccccc23)cc(OC)c1,x,n,x,x,x,n
CCn1c(COc2ccc(=O)n(-c3ccccc3)n2)nnc1SCc1ccc(OC)cc1,n,n,n,18µM,n,n
COc1ccc(-c2cc(CCCC(=O)NCCc3cc(OC)ccc3OC)no2)cc1,n,u,u,4.6µM,n,n
CCOC(=O)CNS(=O)(=O)c1cc(-c2nnc(Nc3cccc(O)c3)c3ccccc23)ccc1C,x,n,x,x,x,11µM
COC(=O)c1ccc(-n2c(C)cc(C(=O)CCl)c2C)cc1,30µM,20µM,u,n,15µM,13µM
COC(=O)N/N=C/c1cn(Cc2ccc(Cl)cc2Cl)c2ccccc12,u,n,u,16µM,n,n
O=S(=O)(c1ccc(F)cc1)N(CCO)CC(O)Cn1c2ccccc2c2ccccc21 (stereo not drawn),n,u,n,23µM,n,n
CC1CC(=O)NN=C1c1ccc(NCC(C)(C)NCC(O)COc2cc(Cl)ccc2C#N)cc1 (stereo not drawn),n,x,x,x,n,x
COc1cc(SC)ccc1C(=O)OCC(=O)N1CC(=O)Nc2ccccc21,n,n,n,n,n,n
COc1cc2c(NC3CCN(C)CC3)nc(N3CCCN(C)CC3)nc2cc1OCCCCCN,x,u,n,n,x,n
c1ccc(COc2ccccc2CNC23CC4CC(CC(C4)C2)C3)cc1,x,u,u,u,15.8µM,10µM
Cc1ccc(CSc2nc3ccccc3cc2C=O)cc1,n,u,8.2µM,u,n,n
Cc1cc(C)c(S(=O)(=O)NCCc2sc3nc(-c4ccc(F)cc4)nn3c2C)c(C)c1,x,11µM,x,x,x,n
O=C(c1ccccc1OCc1ccccc1Br)N1CCN(c2ncccn2)CC1,n,n,u,6.51µM,n,n
COc1ccc(-c2nc(C(N)=O)c3[nH]c(=O)n(-c4cccc(Cl)c4)c3n2)cc1OC,u,u,u,7.3µM,u,n
C(=C\c1ccccc1)/CN1CCN(C(c2ccccc2)c2nnnn2C2CCCC2)CC1 (stereo not drawn),u,u,n,n,n,n
CCOC(=O)[C@]12CCCC=C1N(Cc1cccc3ccccc13)C(=O)[C@H](CC(=O)NCc1cccc(C(F)(F)F)c1)C2,u,x,n,n,n,x
O=C(Cc1ccccc1)NCC(=O)Nc1cc(Cl)ccc1Cl,n,n,u,u,n,n
CCCCn1nnnc1C(c1ccccc1)N1CCCN(Cc2ccc(F)cc2)CC1 (stereo not drawn),u,x,u,8.2µM,n,x
CCOc1ccc(CCN2C(=O)C(=O)N([C@@H](CC(C)C)CN3CCC[C@H]3CN3C(=O)C(=O)NC[C@@H]3CC(C)C)C[C@@H]2Cc2ccccc2)cc1,u,x,u,n,u,x
CCOc1ccccc1NC(=O)C(=O)/C=C(\O)c1cc(OC)ccc1OC,n,n,n,u,n,n
CCCC[C@@H]1CNC(=S)N1CC1CCCCC1,u,n,n,n,u,n
SMILES,S2 tox,TGFb inhibitor,KB-3-1 tox,KB-V1 MDR tox,ATXN2 expr inh,HepG2 viability
CC[N+](CC)(CC)c1ccc(/C=C/c2ccnc3ccccc23)cc1,x,2.51µM,0.581µM,u,x,n
COc1ccc(-c2cc3nc(C)c(CCC(=O)N4CCN(c5cccc(Cl)c5)CC4)c(C)n3n2)c(OC)c1,n,u,n,n,n,n
CCCN1CCC(=NNc2ccc(S(=O)(=O)N3CCOCC3)cc2[N+](=O)[O-])CC1,n,n,4.6µM,7.3µM,n,14µM
O=S(=O)(NCC(c1ccco1)N1CCN(c2ccc(F)cc2)CC1)c1ccc(F)cc1 (stereo not drawn),n,n,n,15µM,n,n
O=C(Nc1ncnc2c1C(c1ccccc1)c1c(ccc3ccccc13)O2)c1ccccc1 (stereo not drawn),u,n,13µM,u,u,n
Cc1[nH]n(-c2ccccc2)c(=O)c1/C=N/n1c(C)nc2ccccc2c1=O,n,n,n,u,n,n
CCCS(=O)(=O)NC(=O)C1(C)CCN(C(=O)/C=C/c2ccccc2)C1 (stereo not drawn),n,n,n,n,n,n
COc1ccc(CSCC(=O)N/N=C/c2ccccc2O)cc1,n,n,u,n,25.1µM,n
CCN(CC)C1=N/C(=C\c2ccc(OC)cc2)C(=O)N1c1ccccc1,n,n,n,8.2µM,n,n
O=C(NCCN1C(=O)S/C(=C\c2ccccc2Cl)C1=O)C1=COCCO1,u,n,u,u,n,n
CCOc1c(Br)ccc2c1sc1nc[nH]c(=O)c12,n,n,u,21µM,n,n
Cc1ccc(C(=O)NCC(c2cccs2)S(=O)(=O)c2cccs2)cc1 (stereo not drawn),20µM,u,21µM,u,u,n
CCOc1cccc(CN2CCC(n3cc(C(=O)N4CCCCC4)nn3)CC2)c1O,n,x,x,x,x,x
CN1C(=O)/C(=C/c2ccc(O)c([N+](=O)[O-])c2)NC1=S,25µM,n,n,n,n,n
Cc1ccc(-c2nnc(Nc3cccc(O)c3)c3ccccc23)cc1S(=O)(=O)NCCO,n,n,n,u,n,n
CN(C)c1ccc(C(CN)c2c[nH]c3ccccc23)cc1 (stereo not drawn),n,n,n,n,n,n
CCCCn1c(=N)n(CC(O)COc2ccccc2)c2ccccc21 (stereo not drawn),n,n,u,20.6µM,n,n
Cc1ccc(C(=O)N/C(=C\c2ccc(-c3cc(Cl)ccc3Cl)o2)C(=O)NCc2cccnc2)cc1,n,u,u,16.4µM,n,n
COc1ccccc1CNc1cc(CSc2ccc(Cl)cc2)nc(C)n1,n,u,u,14.6µM,n,n
COCCNc1nc(NCCCN2CCCC2=O)c2sc(-c3ccccc3)cc2n1,u,n,n,n,n,n
COCCCNC(=S)NC(=O)c1ccc(C)cc1,n,n,n,18.4µM,n,n
CCCNC(=O)C1(C)CCN(C(=O)c2ccc(OC)cc2OC)C1 (stereo not drawn),n,n,n,n,n,n
CC(C)n1nc(C(=O)Nc2cccc(S(=O)(=O)NCc3ccco3)c2)c2ccccc2c1=O,n,n,u,20.6µM,x,n
